Here are results for 32 molecules from PubChem BioAssay AID1345085 (National Center for Advancing Translational Sciences (NCATS), 2018).

Records with an inconclusive call do not appear. Where a call stands in place of a potency, no number is given. Activity calls are given as the source filed them. Calls follow the shape of the dose curve; as a rule, active = well fitted cell-killing curve with a large enough effect; inconclusive = small, poorly fitted or top-dose-only effect, or effect the other way; inactive = no such curve, though single readings can be large or run the other way.
Potency is read from the fitted curve at half-maximal effect.

This assay deals with C33A. Kind of assay: Confirmatory qHTS for gynecologic anti-cancer compounds from libraries of approved drugs and bioactive compounds. Also: nearly all actives have a fitted effect of over 55% in size. To be noted: gynecologic cancer cell panel viability, ATPlite luminescence, 48 h; series mostly up to 57.6 µM. In outline:
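ATPlite luminescence read-out of cell viability; IC50 from 11-point 1:3 titrations, 57.5 uM to 0.977 nM, 48 h compound exposure at 37 C, 5% CO2. Cells seeded at 1,000/well 16 h before dosing.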
For `Cc1cnc(Nc2ccc(F)cc2Cl)nc1-c1c[nH]c(C(=O)NC(CO)c2cccc(Cl)c2)c1` (configuration not stated), the Potency result was “inactive”.

On to `C#C[C@]1(O)CC[C@H]2[C@@H]3CCC4=CC(=O)CC[C@@H]4[C@H]3CC[C@@]21CC`, for which the Potency result is “inactive”.

As to `CCCc1nn(C)c2c(=O)[nH]c(-c3cc(S(=O)(=O)N4CCN(C)CC4)ccc3OCC)nc12`, the Potency entry is “inactive”.

On to `CN(C)C(CCOc1cccc2ccccc12)c1ccccc1` (configuration not stated), for which the Potency entry was “inactive”.

Regarding `CNCc1ccc(-c2[nH]c3cc(F)cc4c3c2CCNC4=O)cc1`, the Potency entry was “inactive”.

On to `CCN[C@H]1C[C@H](C)S(=O)(=O)c2sc(S(N)(=O)=O)cc21`, for which the Potency result is “inactive”.

On to `COc1ccc2c(c1)c(CC(=O)O)c(C)n2C(=O)c1ccc(Cl)cc1`, for which the Potency result was “inactive”.

For the molecule `CC(C)C[C@H](NC(=O)[C@H](CCc1ccccc1)NC(=O)CN1CCOCC1)C(=O)N[C@@H](Cc1ccccc1)C(=O)N[C@@H](CC(C)C)C(=O)[C@@]1(C)CO1`, the Potency was 6.11 µM (active).

Consider `CCCC(=O)O[C@]1(C(=O)CCl)[C@@H](C)C[C@H]2[C@@H]3CCC4=CC(=O)C=C[C@]4(C)[C@@]3(F)C(=O)C[C@@]21C`, for which the Potency entry is “inactive”.

In the case of `CS(=O)(=O)c1ccc(-c2cnc(N)c(C(=O)Nc3ccccc3)n2)cc1`, the Potency entry was “inactive”.

With `CC(=O)OC12COC1CC(O)C1(C)C(=O)C(O)C3=C(C)C(OC(=O)C(O)C(NC(=O)OC(C)(C)C)c4ccccc4)CC(O)(C(OC(=O)c4ccccc4)C21)C3(C)C` (configuration not stated), the Potency entry was “inactive”.

For `CCN1C[C@H](C)n2c(c(O)c3c(=O)n(Cc4ccc(F)c(Cl)c4)nc(C(=O)NC)c32)C1=O`, the Potency entry is “inactive”.

`Cc1c(C)n(Cc2ccc(-c3ccccc3C(=O)O)cc2)c2ccc(C(=O)N[C@@H](C)c3ccc([N+](=O)[O-])cc3)cc12`: the Potency entry was “inactive”.

Consider `COc1ccc2c(c1OC)C(=O)O[C@@H]2[C@H]1c2c(cc3c(c2OC)OCO3)CCN1C`, for which the Potency result is “inactive”.

Turning to `CN[C@@H](C)C(=O)N[C@H]1CN(C(=O)CC(C)C)CC[C@H]2CC[C@@H](C(=O)NC(c3ccccc3)c3ccccc3)N2C1=O`, the Potency entry is “inactive”.

With `Cc1cc(SCc2sc(-c3ccc(C(F)(F)F)cc3)nc2C)ccc1OCC(=O)O`, the Potency result is “inactive”.

Consider `CC(=O)c1cnc2ccc(-c3cc(Cl)c(O)c(Cl)c3)nc2c1NC1CCC(CN(C)C)CC1` (configuration not stated), for which the Potency was 1.4 µM (active).

Regarding `COc1c(C)c2c(c(O)c1C/C=C(\C)CCC(=O)OCCN1CCOCC1)C(=O)OC2`, the Potency is 2.73 µM (active).

As to `Fc1cc(-c2cccc3ncc(-c4cnn(C5CCNCC5)c4)nc23)cc(F)c1CN1CCOCC1`, the Potency was 24.3 µM (active).

For the molecule `O=C(Nc1cn[nH]c1-c1nc2ccc(CN3CCOCC3)cc2[nH]1)NC1CC1`, the Potency was 13.7 µM (active).

On to `NC(=O)c1cnc(-c2ccc(C3(N)CCC3)cc2)c(-c2ccccc2)c1`, for which the Potency is 19.3 µM (active).

As for `COc1cccc2c1C(=O)c1c(O)c3c(c(O)c1C2=O)C[C@@](O)(C(=O)CO)C[C@@H]3O[C@H]1C[C@H](N)[C@H](O)[C@H](C)O1`, the Potency was 1.22 µM (active).

Take `CC[C@@]1(O)C(=O)OCc2c1cc1n(c2=O)Cc2cc3cc(O)ccc3nc2-1`: the Potency is 0.306 µM (active).

In the case of `O=c1[nH]c(=O)n([C@H]2C[C@H](O)[C@@H](CO)O2)cc1F`, the Potency was 2.17 µM (active).

Regarding `COc1cccc2c1C(=O)c1c(O)c3c(c(O)c1C2=O)C[C@@](O)(C(=O)CO)C[C@@H]3O[C@H]1C[C@H](N)[C@H](O[C@@H]2CCCCO2)[C@H](C)O1`, the Potency was 2.43 µM (active).

As to `C[C@@]1(C(=O)Nc2ccc(F)nc2)CCCN1c1nc(Nc2cc(C3CC3)[nH]n2)c2cccn2n1`, the Potency result is “inactive”.

For the molecule `OCc1ccc(-c2ccc(-c3ccc(CO)s3)o2)s1`, the Potency result is “inactive”.

Turning to `CCC1C(=O)N(C)c2cnc(Nc3ccc(C(=O)NC4CCN(C)CC4)cc3OC)nc2N1C1CCCC1` (configuration not stated), the Potency was 0.0544 µM (active).

Consider `CC(Oc1ccc2[nH]nc(/C=C/c3cnn(CCO)c3)c2c1)c1c(Cl)cncc1Cl` (configuration not stated), for which the Potency entry is “inactive”.

`Cc1ccc(C(=O)Nc2ccc(CN3CCN(C)CC3)c(C(F)(F)F)c2)cc1C#Cc1cnc2[nH]ncc2c1`: the Potency was 17.2 µM (active).

For `CCN(CC)CCCC(C)Nc1c2ccc(Cl)cc2nc2ccc(OC)cc12` (configuration not stated), the Potency is 24.3 µM (active).

Regarding `NS(=O)(=O)c1ccc(Nc2nc(OCC3CCCCC3)c3[nH]cnc3n2)cc1`, the Potency entry is “inactive”.
